Compound activity as filed in PubChem.
Many of the other results were omitted from the sample, so hits are more common in it than they were.
STK33 kin inh = blocks human STK33 kinase activity. ADP-Glo luminescence, MBP substrate. inhibition, % at 12.5 µM. actives 0.44% (n = 27,000). AID 2322; in the data active = inhibition above about 20%
PD-1 reversal = activators reversing PD-1 mediated T-cell inhibition | 29,000 tested, under 10 active | primary human CD4 T cells, PD-L1 beads, CellTiter-Glo 96 h | activation, % (concentration not given with the values); call rule not given here;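 also: 0% = median vehicle wells and 100% = positive control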
NOMO-1 viab = STK33 inhibitor candidate reducing NOMO-1 cell viability; NOMO-1 AML viability, CellTiter-Glo luminescence, 72 h; inhibition, % (test concentration not listed); actives 7.5% (n = 37,000); in the data active = inhibition above about 80%
* = called active by the depositor; nt = no result given.

SMILES	STK33 kin inh	PD-1 reversal	NOMO-1 viab
CCOc1ccc(OCC(=O)Nc2sc3c(c2C(N)=O)CCC(C)C3)cc1 (stereo unspecified)	12	2	3
O=C(COc1ccc(I)cc1)Nc1cc(C(=O)O)cc(C(=O)O)c1	-10	1	-9
COC(=O)c1cc(OC)c(OC)cc1NC(=O)COc1ccc(Br)c(C)c1	-1	-2	21
C[C@@H]1CN([C@@H](C)CO)C(=O)c2cccc(NC(=O)C3CC3)c2O[C@H]1CN(C)Cc1ccc(Oc2ccccc2)cc1	nt	-4	100*
CCOC(=O)CSc1c(-c2cccs2)[nH]c2ccccc12	nt	-3	139*
C[C@@H]1CN([C@H](C)CO)C(=O)c2cccc(NC(=O)Nc3ccc4c(c3)OCO4)c2O[C@@H]1CN(C)Cc1ccncc1	nt	3	-12
Oc1c(C(Nc2ccccn2)c2ccccn2)cc(Cl)c2cccnc12 (stereo unspecified)	0	nt	112*
Cc1c(C)c(C)c(C(=O)/C=N/N)c(C)c1C	nt	2	2
Cc1ccc(N(CC(=O)Nc2ccc(Br)cc2F)S(C)(=O)=O)cc1C	-3	0	-2
C[C@H]1CN([C@@H](C)CO)C(=O)c2cc(NC(=O)Nc3ccc(C(F)(F)F)cc3)ccc2O[C@H]1CN(C)Cc1ccncc1	nt	2	102*
O=C(NCC1CCCO1)C1CC(c2ccccc2O)=NO1 (stereo unspecified)	1	nt	-3
C[C@@H]1CN([C@@H](C)CO)C(=O)c2cc(NC(=O)Nc3ccc(F)cc3)ccc2O[C@@H]1CN(C)Cc1ccc(Oc2ccccc2)cc1	7	-6	117*
C[C@H]1CN([C@@H](C)CO)C(=O)c2cccc(NS(=O)(=O)c3ccc(Cl)cc3)c2O[C@@H]1CN(C)Cc1ccc(-c2ccccc2)cc1	nt	0	33
CC(Oc1ccccc1)C(=O)NCCN1CCOCC1 (stereo unspecified)	-4	-1	-9
O=C(Cn1c(=O)oc2ccccc21)Nc1sc2c(c1C(=O)O)CCCC2	-1	1	-7
C[C@@H]1CN([C@H](C)CO)C(=O)Cc2cc(NC(=O)Nc3ccc4c(c3)OCO4)ccc2O[C@H]1CN(C)Cc1ccccc1	-4	nt	-1
Cc1ccc(N(C(C)C(=O)Nc2cc(Cl)cc(Cl)c2)S(C)(=O)=O)cc1 (stereo unspecified)	-2	-5	52
COC(=O)CSc1nc2sc3c(c2c(=O)n1Cc1ccccc1)CCCC3	-1	nt	1
OC(COc1ccc(F)cc1)(c1ccc(Cl)cc1)c1ccc(Cl)cc1	nt	-4	121*
Cc1sc2nc3scc(CC(=O)NCCO)n3c(=O)c2c1C	-6	0	31
CC(OC(=O)c1cccc(O)c1)C(=O)O (stereo unspecified)	1	-2	-7
C[C@H](CO)N1C[C@H](C)[C@@H](CN(C)CC2CCCCC2)Oc2c(NC(=O)C3CCCCC3)cccc2C1=O	nt	nt	96*
Cc1ccc(NC(=O)C(C)Sc2n[nH]c(C)n2)cc1 (stereo unspecified)	-1	0	16
CO[C@@]12[C@@H]3NC3CN1C1=C(C(=O)C(N)=C(C)C1=O)[C@@H]2COC(N)=O (stereo partly specified)	3	nt	106*
